Source: the supplement of paper PMC11732987, “Enantioselective OTUD7B fragment discovery through chemoproteomics screening and high-throughput optimisation” (Communications Chemistry, 2025)

What was measured:
Assay in all cases: log2 ratio of Biotin-Ahx-Ub-VS probe labelling (fragment/DMSO); higher = less target engagement (more negative = stronger competition), active = hit call of the paper (q ≤ 0.05, log2 ratio ≤ -1)
Details in all cases: compound concentration: 200 uM; treatment time: 3 h
USP42 = molecular target: T1, USP42 (UniProt Q9H9J4)
T1 sequence (whole entry): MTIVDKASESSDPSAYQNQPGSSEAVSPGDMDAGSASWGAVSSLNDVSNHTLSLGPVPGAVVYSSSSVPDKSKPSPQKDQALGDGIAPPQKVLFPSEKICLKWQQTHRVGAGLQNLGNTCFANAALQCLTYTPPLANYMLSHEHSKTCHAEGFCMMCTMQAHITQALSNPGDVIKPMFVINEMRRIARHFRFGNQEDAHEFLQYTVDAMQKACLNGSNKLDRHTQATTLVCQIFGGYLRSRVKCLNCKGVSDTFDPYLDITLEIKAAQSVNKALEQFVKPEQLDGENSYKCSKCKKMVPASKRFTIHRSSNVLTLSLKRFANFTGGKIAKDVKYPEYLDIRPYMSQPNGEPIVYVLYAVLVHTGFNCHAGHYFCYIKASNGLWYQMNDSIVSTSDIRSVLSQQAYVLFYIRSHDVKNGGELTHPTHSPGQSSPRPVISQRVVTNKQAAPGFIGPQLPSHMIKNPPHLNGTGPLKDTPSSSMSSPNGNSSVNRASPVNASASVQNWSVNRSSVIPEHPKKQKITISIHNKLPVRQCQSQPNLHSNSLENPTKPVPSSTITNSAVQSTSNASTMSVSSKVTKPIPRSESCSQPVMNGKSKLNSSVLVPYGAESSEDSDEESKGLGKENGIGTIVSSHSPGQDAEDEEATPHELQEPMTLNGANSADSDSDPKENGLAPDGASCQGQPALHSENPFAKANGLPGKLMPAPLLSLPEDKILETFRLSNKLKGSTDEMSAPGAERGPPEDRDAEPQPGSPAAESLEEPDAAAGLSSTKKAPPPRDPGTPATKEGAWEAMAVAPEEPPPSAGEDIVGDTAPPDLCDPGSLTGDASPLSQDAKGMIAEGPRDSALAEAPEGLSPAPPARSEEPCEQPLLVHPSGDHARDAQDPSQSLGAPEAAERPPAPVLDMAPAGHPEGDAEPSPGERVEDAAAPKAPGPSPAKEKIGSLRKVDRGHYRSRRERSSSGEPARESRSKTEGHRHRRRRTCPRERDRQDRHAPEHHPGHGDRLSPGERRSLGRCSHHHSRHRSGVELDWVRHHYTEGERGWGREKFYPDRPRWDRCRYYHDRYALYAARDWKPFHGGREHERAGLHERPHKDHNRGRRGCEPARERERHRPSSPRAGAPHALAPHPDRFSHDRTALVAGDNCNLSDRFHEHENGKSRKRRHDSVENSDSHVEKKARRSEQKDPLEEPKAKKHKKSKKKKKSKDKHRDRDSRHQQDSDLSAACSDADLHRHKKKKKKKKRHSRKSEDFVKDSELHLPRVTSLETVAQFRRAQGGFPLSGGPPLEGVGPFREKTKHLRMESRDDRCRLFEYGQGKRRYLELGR
How it was run: (§1)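 HEK293T lysate (495 µg per sample, in Tris/CHAPS/IGEPAL buffer with protease inhibitors) was treated in triplicate with fragment at 200 µM or with DMSO for 3 h. It was then treated with Biotin-Ahx-Ub-VS (0.5 µM final) for 1 h. Labelled DUBs were NeutrAvidin-enriched, digested with LysC and trypsin, and run by diaPASEF LC-MS/MS. Spectronaut label-free quantities were global-median-normalised. Values are average log2 ratios fragment/DMSO by unpaired t-test, using proteins with ≥2 unique peptides.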

USP46 = USP46 (UniProt P62068)
How it was run: as §1

USP47 = molecular target: T2, USP47 (UniProt Q96K76)
T2 sequence (whole entry): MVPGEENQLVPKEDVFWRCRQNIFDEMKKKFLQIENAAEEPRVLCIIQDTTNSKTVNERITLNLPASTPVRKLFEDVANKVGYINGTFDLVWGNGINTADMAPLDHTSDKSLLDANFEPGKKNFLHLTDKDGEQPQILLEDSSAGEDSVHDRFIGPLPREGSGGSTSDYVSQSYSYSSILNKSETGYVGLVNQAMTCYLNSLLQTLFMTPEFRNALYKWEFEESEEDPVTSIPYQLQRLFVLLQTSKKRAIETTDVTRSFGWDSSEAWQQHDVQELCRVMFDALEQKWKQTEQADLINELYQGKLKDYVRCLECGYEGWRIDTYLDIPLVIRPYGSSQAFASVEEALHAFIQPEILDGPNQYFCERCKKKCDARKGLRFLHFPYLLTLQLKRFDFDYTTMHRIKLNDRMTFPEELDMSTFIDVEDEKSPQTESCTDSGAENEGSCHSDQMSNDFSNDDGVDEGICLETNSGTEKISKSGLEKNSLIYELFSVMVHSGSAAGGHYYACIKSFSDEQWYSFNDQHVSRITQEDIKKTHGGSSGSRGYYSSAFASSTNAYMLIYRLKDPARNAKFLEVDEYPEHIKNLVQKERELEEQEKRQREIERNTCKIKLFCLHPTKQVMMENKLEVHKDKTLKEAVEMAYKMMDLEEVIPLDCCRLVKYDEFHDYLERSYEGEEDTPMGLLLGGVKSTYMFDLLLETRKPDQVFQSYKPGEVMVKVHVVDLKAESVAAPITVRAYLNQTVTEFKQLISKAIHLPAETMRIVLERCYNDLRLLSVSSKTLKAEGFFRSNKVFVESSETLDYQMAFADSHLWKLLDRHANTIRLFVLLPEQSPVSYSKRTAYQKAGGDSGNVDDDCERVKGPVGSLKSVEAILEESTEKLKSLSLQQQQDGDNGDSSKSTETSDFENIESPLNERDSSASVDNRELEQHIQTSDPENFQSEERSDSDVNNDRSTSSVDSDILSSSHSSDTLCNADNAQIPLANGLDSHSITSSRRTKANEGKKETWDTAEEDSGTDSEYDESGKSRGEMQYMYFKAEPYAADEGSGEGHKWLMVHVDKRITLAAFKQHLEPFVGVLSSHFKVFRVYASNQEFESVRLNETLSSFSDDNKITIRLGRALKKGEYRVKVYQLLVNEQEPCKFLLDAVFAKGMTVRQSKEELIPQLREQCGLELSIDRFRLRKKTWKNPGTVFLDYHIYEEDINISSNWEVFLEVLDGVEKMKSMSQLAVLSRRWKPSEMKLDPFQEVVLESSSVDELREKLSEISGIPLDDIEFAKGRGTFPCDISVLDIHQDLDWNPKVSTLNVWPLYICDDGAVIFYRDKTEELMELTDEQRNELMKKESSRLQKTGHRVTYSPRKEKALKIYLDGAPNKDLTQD
How it was run: as §1

USP48 = molecular target: T3, USP48 (UniProt Q86UV5)
T3 sequence (whole entry): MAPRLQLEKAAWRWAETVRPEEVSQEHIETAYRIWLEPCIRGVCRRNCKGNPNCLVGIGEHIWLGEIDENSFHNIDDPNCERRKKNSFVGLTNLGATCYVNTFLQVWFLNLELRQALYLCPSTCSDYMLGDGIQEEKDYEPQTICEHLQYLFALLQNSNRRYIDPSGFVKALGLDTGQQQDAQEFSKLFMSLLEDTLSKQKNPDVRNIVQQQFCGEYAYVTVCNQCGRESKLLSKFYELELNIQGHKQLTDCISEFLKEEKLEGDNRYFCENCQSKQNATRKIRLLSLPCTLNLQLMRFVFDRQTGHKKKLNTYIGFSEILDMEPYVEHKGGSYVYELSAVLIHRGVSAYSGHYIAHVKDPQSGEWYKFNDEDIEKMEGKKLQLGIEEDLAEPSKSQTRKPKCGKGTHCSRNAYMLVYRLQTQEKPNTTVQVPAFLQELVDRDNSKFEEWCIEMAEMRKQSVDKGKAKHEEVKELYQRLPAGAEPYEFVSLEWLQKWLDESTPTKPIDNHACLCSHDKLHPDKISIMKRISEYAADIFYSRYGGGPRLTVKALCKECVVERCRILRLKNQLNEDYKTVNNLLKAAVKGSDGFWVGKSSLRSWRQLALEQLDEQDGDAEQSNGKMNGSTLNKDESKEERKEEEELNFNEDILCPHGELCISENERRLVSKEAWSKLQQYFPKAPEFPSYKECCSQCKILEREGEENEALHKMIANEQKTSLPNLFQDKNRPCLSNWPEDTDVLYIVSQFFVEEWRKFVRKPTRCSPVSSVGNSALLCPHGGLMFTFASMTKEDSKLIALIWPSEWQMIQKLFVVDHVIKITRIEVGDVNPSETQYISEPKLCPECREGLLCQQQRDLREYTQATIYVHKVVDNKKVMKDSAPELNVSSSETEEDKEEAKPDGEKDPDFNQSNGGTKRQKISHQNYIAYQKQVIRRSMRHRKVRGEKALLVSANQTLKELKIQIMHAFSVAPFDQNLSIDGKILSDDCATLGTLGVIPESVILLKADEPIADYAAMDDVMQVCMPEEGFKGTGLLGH
How it was run: as §1

USP5 = molecular target: T4, USP5 (UniProt P45974)
T4 sequence (whole entry): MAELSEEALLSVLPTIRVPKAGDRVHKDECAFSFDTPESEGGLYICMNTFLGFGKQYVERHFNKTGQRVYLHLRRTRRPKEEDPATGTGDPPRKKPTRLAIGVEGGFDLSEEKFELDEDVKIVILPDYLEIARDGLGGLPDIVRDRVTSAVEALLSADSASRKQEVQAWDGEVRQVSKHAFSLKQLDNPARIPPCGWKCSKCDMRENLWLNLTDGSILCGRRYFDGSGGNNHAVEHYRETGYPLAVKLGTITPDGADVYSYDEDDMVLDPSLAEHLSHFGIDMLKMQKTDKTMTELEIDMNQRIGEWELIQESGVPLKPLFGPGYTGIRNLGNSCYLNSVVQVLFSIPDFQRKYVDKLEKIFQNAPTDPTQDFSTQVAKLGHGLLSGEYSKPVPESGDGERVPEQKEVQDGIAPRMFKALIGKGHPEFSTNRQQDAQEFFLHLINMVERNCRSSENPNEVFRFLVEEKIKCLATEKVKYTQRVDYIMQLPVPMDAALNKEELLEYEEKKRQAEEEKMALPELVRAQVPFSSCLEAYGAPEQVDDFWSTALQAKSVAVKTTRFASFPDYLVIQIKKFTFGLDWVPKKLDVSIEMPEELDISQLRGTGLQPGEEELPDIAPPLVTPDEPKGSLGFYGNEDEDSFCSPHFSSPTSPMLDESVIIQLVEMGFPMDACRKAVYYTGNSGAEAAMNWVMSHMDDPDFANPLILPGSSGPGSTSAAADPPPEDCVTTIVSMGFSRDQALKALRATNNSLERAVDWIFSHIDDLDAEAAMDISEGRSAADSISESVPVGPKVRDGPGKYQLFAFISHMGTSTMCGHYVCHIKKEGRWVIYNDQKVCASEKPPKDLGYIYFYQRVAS
How it was run: as §1

USP54 = USP54 (UniProt Q70EL1)
How it was run: as §1

USP7 = USP7 (UniProt Q93009)
How it was run: as §1

USP8 = molecular target: T5, USP8 (UniProt P40818)
T5 sequence (whole entry): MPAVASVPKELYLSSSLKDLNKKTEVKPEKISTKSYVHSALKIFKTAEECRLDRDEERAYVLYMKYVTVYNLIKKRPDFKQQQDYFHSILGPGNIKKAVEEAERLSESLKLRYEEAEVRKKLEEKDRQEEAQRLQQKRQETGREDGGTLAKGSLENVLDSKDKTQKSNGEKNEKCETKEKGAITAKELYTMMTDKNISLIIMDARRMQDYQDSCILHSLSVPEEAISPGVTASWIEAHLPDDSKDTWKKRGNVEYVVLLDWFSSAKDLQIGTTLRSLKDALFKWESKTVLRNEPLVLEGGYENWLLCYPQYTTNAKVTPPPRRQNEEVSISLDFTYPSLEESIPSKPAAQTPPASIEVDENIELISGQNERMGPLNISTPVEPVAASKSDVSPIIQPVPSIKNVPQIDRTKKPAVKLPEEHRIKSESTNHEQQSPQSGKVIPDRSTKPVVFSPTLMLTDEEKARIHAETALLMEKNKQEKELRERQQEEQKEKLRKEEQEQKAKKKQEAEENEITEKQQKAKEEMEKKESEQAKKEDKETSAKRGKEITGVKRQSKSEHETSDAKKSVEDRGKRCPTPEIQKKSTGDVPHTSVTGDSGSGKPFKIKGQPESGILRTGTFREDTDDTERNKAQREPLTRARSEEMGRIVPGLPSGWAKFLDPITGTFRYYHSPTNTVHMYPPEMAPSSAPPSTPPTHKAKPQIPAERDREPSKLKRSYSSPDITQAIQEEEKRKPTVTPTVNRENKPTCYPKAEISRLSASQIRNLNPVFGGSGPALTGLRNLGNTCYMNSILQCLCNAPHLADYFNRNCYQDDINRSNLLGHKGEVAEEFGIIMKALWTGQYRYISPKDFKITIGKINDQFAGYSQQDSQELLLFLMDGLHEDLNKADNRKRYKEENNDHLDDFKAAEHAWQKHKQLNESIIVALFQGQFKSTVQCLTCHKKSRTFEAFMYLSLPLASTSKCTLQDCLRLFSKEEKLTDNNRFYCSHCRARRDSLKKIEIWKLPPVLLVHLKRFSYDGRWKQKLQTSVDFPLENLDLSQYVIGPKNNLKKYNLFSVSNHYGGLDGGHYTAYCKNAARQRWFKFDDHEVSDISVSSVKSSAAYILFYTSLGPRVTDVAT
How it was run: as §1

USP9X = USP9X (UniProt Q93008)
How it was run: as §1

UniProt O00487 = molecular target: UniProt O00487
How it was run: as §1

Measured: log2 ratio of Biotin-Ahx-Ub-VS probe labelling

Sequence of USP7 (Q93009 whole entry, looked up): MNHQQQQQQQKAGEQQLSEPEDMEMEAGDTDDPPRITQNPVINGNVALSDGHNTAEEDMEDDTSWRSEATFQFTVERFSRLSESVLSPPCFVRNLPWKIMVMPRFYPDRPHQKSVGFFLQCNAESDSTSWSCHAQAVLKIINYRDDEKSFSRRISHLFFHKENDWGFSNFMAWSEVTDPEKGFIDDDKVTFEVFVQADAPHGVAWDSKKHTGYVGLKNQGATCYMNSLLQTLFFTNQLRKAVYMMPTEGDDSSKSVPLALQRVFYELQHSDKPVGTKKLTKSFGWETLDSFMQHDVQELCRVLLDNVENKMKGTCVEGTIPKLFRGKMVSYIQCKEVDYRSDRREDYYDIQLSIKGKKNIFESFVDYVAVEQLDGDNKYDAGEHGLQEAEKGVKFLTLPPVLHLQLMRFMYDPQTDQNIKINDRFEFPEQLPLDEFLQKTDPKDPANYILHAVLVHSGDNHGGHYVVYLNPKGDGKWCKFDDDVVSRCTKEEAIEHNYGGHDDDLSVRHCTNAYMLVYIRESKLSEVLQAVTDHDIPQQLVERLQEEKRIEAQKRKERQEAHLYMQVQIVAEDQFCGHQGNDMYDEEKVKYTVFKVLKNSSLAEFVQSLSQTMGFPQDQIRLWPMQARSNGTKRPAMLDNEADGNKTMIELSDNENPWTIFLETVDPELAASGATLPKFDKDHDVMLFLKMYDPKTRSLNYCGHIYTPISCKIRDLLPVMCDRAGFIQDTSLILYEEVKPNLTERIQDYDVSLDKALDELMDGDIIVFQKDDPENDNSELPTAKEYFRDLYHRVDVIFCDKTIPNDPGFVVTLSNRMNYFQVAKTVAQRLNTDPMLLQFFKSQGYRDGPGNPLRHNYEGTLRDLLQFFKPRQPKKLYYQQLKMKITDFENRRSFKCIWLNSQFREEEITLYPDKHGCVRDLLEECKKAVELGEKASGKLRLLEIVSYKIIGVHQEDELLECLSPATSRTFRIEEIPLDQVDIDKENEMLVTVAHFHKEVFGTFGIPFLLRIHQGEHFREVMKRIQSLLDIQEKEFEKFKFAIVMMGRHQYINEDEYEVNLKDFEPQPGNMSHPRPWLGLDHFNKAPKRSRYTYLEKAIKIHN
Sequence of USP9X (Q93008 whole entry): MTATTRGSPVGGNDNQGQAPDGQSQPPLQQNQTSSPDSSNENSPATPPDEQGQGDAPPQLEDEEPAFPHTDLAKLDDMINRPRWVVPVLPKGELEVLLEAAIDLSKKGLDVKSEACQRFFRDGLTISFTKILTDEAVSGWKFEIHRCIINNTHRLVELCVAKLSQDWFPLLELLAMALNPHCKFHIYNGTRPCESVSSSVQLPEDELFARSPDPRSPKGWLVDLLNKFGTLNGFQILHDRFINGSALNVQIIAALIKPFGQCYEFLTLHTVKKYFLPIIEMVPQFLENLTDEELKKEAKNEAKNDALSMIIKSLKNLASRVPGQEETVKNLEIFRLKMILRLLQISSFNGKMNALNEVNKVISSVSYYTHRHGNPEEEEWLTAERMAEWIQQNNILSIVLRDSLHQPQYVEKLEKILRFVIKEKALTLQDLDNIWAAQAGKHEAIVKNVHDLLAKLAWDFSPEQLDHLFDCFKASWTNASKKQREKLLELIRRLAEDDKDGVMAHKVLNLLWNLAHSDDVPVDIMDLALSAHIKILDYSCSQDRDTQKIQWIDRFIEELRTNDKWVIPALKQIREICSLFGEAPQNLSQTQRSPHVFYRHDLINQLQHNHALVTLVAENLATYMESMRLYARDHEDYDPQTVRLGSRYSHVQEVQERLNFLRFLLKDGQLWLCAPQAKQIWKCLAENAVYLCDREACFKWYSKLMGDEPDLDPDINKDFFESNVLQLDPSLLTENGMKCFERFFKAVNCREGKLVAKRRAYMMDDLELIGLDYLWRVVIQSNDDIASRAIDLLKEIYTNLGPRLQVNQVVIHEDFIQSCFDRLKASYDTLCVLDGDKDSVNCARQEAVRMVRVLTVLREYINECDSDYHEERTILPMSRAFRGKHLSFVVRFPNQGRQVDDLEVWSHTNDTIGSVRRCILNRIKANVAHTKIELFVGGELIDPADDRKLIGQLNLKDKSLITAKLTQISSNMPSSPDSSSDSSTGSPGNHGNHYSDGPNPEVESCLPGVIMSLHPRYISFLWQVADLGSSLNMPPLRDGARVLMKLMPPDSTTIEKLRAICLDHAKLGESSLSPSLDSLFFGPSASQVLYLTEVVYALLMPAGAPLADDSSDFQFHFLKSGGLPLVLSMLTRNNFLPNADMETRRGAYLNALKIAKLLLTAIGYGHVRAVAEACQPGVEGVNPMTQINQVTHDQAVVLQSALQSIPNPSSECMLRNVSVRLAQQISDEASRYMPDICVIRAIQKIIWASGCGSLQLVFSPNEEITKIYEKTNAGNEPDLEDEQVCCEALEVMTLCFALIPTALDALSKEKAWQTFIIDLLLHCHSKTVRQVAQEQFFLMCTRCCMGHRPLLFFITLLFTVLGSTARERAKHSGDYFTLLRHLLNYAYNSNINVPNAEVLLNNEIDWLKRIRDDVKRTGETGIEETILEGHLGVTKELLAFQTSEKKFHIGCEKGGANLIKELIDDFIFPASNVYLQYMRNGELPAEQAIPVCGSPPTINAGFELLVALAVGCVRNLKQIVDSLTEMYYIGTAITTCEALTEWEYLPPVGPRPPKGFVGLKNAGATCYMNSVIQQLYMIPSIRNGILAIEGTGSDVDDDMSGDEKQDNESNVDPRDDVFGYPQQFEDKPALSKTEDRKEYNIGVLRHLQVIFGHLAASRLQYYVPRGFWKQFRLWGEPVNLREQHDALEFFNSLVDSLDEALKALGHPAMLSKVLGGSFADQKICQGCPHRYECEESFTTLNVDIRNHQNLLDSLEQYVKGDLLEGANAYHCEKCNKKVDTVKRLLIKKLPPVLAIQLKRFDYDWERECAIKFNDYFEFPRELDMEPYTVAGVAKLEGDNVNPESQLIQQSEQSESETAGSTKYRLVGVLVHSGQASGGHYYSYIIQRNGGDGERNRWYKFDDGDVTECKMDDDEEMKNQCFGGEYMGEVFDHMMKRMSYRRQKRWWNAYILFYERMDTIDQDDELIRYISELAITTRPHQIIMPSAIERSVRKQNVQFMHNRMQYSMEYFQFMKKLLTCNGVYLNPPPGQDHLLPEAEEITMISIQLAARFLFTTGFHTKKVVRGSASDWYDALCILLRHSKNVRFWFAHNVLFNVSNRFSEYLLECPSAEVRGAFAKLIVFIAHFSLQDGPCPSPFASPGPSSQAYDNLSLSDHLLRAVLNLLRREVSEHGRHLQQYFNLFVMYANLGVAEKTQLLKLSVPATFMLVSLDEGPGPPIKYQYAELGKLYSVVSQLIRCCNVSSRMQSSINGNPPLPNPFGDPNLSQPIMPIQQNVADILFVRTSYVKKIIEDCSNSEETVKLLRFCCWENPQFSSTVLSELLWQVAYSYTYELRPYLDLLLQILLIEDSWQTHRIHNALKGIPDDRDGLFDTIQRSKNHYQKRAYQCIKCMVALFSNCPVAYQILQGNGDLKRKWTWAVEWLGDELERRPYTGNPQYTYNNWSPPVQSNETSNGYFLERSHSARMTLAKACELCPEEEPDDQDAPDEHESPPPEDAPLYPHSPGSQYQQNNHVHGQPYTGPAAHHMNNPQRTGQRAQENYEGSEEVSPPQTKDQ
Sequence of USP46 (P62068 whole entry): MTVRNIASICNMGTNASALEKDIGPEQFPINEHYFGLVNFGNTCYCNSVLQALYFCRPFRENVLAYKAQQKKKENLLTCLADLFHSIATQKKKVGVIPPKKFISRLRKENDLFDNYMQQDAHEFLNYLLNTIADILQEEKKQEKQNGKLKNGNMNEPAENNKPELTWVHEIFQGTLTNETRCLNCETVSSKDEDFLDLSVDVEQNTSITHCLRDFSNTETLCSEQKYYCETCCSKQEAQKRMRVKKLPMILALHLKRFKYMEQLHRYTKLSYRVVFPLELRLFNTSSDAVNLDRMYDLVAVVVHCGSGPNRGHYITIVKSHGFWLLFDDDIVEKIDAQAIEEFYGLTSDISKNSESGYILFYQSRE
Sequence of UniProt O00487 (O00487 whole entry): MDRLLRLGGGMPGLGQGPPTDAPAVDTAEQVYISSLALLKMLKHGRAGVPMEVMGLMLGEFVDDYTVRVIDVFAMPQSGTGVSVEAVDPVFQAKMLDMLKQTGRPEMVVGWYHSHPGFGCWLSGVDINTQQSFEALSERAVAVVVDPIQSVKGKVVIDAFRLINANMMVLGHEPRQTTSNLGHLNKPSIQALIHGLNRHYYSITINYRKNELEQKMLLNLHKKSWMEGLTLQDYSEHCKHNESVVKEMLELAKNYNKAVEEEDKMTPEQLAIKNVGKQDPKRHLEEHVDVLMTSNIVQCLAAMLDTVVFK

Cc1ccc2nnc(CNC(=O)CCl)n2c1
inactive: USP42 0.336 | USP46 -0.000756 | USP47 0.13 | USP48 -0.0762 | USP5 0.114 | USP54 0.357 | USP7 0.0284 | USP8 0.28 | USP9X 0.0675 | UniProt O00487 -0.0931
